Assay in all cases: DAPPL (digital affinity profiling via proximity ligation, sequencing); 10 mM Tris-HCl pH 7.5, 50 mM NaCl, 1 mM DTT, 4% glycerol, room temperature, 30 min; GST-TFs on glutathione beads, 16-mer random dsDNA library, 0.1% formaldehyde crosslink after washing; high values mean tight binding
Common to all, as to details: protein: recombinant; tags: N-terminal GST; dsDNA, one strand shown

The target in one assay is T1, FLI1 (Homo sapiens, UniProt Q01543 1-452).
T1 sequence: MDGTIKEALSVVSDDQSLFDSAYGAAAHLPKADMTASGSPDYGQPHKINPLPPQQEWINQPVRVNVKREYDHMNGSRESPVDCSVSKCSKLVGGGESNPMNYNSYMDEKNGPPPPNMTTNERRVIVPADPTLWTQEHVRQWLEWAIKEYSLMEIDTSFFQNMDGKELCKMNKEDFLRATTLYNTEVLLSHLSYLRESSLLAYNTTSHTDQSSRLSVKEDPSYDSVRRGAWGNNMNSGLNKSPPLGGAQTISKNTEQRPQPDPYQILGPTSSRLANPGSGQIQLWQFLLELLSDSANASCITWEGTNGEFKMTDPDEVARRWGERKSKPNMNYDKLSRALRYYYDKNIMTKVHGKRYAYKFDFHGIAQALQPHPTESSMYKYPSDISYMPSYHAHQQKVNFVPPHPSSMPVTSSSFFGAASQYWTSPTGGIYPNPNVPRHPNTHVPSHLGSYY
In outline: (§1)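 Human transcription factors fused to GST were expressed in yeast, captured on glutathione beads, given DNA barcodes and pooled with a GST-only negative control. Pools were incubated with 200 nmole of a 16-mer random double-stranded DNA library in Tris/NaCl/DTT/glycerol buffer at room temperature for 30 min. They were then washed, crosslinked with 0.1% formaldehyde, proximity-ligated (BsaI/T4 ligase, 1 h, 37 °C), PCR-amplified and sequenced on an Illumina NextSeq500. Binding signal is each 6-mer's read frequency for a factor divided by its frequency for the GST control.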

Another assay addresses T2, ELK1 (Homo sapiens, UniProt P19419 1-428).
T2 sequence: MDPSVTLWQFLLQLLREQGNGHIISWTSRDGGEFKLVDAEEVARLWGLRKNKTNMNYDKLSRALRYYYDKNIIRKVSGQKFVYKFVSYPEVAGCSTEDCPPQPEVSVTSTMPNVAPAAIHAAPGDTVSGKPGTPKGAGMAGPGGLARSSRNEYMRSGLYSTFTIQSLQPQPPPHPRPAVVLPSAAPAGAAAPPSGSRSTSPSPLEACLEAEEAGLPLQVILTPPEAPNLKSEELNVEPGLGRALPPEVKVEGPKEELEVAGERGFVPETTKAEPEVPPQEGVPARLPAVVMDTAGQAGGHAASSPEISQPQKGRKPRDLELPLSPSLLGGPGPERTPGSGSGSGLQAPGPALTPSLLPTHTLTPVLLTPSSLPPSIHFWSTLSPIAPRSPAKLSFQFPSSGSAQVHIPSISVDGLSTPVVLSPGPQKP
The method in brief: as §1

Another assay concerns the target T3, GABPA (Homo sapiens, UniProt Q06546 1-454).
T3 sequence: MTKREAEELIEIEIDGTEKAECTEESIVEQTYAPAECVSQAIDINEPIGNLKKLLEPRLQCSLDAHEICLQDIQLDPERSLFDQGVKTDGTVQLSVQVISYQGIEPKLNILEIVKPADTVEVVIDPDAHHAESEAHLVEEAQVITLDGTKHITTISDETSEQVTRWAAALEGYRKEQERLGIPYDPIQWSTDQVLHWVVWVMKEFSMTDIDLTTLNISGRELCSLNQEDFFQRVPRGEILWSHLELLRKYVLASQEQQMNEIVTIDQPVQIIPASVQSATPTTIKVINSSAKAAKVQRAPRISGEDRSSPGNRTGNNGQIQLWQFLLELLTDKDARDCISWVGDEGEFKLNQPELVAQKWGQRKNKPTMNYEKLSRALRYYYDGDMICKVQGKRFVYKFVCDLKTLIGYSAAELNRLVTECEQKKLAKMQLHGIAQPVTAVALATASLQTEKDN
The method in brief: as §1

The target in a further assay is T4, ERG (Homo sapiens, UniProt P11308 1-479).
T4 sequence: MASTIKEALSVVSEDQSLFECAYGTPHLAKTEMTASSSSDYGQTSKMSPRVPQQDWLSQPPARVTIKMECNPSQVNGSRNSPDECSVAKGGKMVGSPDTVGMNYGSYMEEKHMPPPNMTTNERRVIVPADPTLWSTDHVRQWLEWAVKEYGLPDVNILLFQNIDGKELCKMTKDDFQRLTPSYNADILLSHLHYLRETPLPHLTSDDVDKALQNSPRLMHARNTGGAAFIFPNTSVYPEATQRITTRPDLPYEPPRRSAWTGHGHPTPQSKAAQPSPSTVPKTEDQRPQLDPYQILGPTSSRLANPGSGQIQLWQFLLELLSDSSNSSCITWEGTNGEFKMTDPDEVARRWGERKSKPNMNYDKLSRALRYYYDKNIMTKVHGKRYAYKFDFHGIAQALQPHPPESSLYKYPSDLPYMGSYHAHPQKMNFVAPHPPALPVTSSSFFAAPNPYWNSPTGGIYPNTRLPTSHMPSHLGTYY
In outline:
as §1

In a further assay the target is ELF1 (Homo sapiens, UniProt P32519 1-619). In outline: as §1
In a further assay the target is T5, EHF (Homo sapiens, UniProt Q9NZC4 1-300).
T5 sequence: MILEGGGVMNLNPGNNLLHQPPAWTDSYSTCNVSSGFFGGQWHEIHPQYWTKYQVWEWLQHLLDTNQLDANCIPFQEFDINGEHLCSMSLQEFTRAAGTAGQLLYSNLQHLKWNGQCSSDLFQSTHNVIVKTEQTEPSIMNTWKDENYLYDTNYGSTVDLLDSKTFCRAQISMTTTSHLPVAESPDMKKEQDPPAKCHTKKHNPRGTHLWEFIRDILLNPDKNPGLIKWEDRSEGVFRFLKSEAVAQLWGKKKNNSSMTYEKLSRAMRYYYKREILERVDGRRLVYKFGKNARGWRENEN
The method in brief: as §1

Another assay deals with SPI1 (Homo sapiens, UniProt P17947 1-270). In outline:
as §1

Another assay concerns the target SPIB (Homo sapiens, UniProt Q01892 1-262). The method in brief: as §1
A further assay deals with T6, ELK3 (Homo sapiens, UniProt P41970 1-407).
T6 sequence: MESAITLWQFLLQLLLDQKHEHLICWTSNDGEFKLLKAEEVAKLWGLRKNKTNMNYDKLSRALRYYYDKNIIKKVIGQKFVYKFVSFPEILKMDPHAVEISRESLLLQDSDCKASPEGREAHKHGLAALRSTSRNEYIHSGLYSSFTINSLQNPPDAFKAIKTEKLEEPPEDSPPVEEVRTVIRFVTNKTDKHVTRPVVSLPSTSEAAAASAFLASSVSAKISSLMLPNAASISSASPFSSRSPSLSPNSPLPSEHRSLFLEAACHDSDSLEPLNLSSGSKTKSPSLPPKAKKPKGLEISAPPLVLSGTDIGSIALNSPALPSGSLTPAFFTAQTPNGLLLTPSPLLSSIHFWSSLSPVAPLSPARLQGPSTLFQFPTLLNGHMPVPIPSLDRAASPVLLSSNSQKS
The method in brief:
as §1

ELF1, sequence (P32519 whole entry): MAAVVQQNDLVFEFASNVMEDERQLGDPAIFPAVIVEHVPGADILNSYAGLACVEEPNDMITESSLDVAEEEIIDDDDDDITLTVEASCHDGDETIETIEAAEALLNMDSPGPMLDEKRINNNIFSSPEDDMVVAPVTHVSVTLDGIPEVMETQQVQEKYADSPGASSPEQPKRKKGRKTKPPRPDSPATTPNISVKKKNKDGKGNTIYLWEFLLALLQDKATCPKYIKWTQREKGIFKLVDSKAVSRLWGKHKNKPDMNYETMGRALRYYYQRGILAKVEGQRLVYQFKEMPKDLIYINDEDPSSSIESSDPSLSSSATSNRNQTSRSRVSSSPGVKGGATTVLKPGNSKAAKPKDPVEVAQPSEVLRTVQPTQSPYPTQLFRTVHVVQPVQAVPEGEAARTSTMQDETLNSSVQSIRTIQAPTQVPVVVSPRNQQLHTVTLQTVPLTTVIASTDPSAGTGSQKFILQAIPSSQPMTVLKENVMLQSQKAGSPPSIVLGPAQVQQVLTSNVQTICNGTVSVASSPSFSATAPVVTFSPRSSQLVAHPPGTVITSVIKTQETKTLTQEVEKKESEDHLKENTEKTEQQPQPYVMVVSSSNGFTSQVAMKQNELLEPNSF
SPIB, sequence (Q01892 whole entry): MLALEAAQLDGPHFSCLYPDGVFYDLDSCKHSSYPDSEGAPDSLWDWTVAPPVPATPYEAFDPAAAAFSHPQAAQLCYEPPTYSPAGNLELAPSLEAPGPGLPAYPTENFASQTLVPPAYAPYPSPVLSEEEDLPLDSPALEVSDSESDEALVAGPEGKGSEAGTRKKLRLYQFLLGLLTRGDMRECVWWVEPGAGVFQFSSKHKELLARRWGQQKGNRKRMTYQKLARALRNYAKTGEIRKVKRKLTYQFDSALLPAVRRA

Regarding ACCTCA, the binding signal was 1.2 fold enrichment (6-mer frequency, TF over GST control) with FLI1; 1.16 fold enrichment (6-mer frequency, TF over GST control) in the assay with ELK1; 1.29 fold enrichment (6-mer frequency, TF over GST control) in the assay with GABPA; 1.15 fold enrichment (6-mer frequency, TF over GST control) in the assay with ERG; 1.23 fold enrichment (6-mer frequency, TF over GST control) with ELF1; 1.28 fold enrichment (6-mer frequency, TF over GST control) with EHF. In addition, the binding signal in the assay with SPI1 is 1.22 fold enrichment (6-mer frequency, TF over GST control); with SPIB it was 1.19 fold enrichment (6-mer frequency, TF over GST control); with ELK3 it was 1.19 fold enrichment (6-mer frequency, TF over GST control).
For CGCCTA, the binding signal in the assay with FLI1 was 1.17 fold enrichment (6-mer frequency, TF over GST control); in the assay with ELK1 it was 1.19 fold enrichment (6-mer frequency, TF over GST control); with GABPA, 1.15 fold enrichment (6-mer frequency, TF over GST control); in the assay with ERG, 1.14 fold enrichment (6-mer frequency, TF over GST control); in the assay with ELF1 it was 1.16 fold enrichment (6-mer frequency, TF over GST control); in the assay with EHF it was 1.23 fold enrichment (6-mer frequency, TF over GST control). Also, the binding signal with SPI1 was 1.13 fold enrichment (6-mer frequency, TF over GST control); in the assay with SPIB, 1.22 fold enrichment (6-mer frequency, TF over GST control); in the assay with ELK3, 1.24 fold enrichment (6-mer frequency, TF over GST control).
TTCGCA: the binding signal is 1.23 fold enrichment (6-mer frequency, TF over GST control) in the assay with FLI1; 1.36 fold enrichment (6-mer frequency, TF over GST control) with ELK1; 1.33 fold enrichment (6-mer frequency, TF over GST control) with GABPA; 1.29 fold enrichment (6-mer frequency, TF over GST control) with ERG; 1.27 fold enrichment (6-mer frequency, TF over GST control) with ELF1; 1.34 fold enrichment (6-mer frequency, TF over GST control) in the assay with EHF. In addition, the binding signal with SPI1 was 1.32 fold enrichment (6-mer frequency, TF over GST control); with SPIB, 1.46 fold enrichment (6-mer frequency, TF over GST control); in the assay with ELK3, 1.25 fold enrichment (6-mer frequency, TF over GST control).
As to GGTTTG, the binding signal is 1.18 fold enrichment (6-mer frequency, TF over GST control) in the assay with FLI1; 1.15 fold enrichment (6-mer frequency, TF over GST control) with ELK1; 1.24 fold enrichment (6-mer frequency, TF over GST control) with GABPA; 1.13 fold enrichment (6-mer frequency, TF over GST control) with ERG; 1.19 fold enrichment (6-mer frequency, TF over GST control) with ELF1; 1.22 fold enrichment (6-mer frequency, TF over GST control) with EHF. For the same sequence, the binding signal was 1.06 fold enrichment (6-mer frequency, TF over GST control) with SPI1; 1.01 fold enrichment (6-mer frequency, TF over GST control) in the assay with SPIB; 1.2 fold enrichment (6-mer frequency, TF over GST control) with ELK3.
On to CAATAG, for which the binding signal with FLI1 is 1.07 fold enrichment (6-mer frequency, TF over GST control); with ELK1 it was 1.07 fold enrichment (6-mer frequency, TF over GST control); with GABPA, 1.22 fold enrichment (6-mer frequency, TF over GST control); with ERG, 1.04 fold enrichment (6-mer frequency, TF over GST control); in the assay with ELF1, 1.07 fold enrichment (6-mer frequency, TF over GST control); with EHF, 1.13 fold enrichment (6-mer frequency, TF over GST control). In addition, the binding signal was 1.04 fold enrichment (6-mer frequency, TF over GST control) with SPI1; 1.08 fold enrichment (6-mer frequency, TF over GST control) in the assay with SPIB; 1.13 fold enrichment (6-mer frequency, TF over GST control) in the assay with ELK3.
TCCGGA: the binding signal with FLI1 was 2.58 fold enrichment (6-mer frequency, TF over GST control); with ELK1, 2.53 fold enrichment (6-mer frequency, TF over GST control); with GABPA it was 2.37 fold enrichment (6-mer frequency, TF over GST control); in the assay with ERG it was 3.19 fold enrichment (6-mer frequency, TF over GST control); with ELF1, 2.3 fold enrichment (6-mer frequency, TF over GST control); in the assay with EHF it was 2.86 fold enrichment (6-mer frequency, TF over GST control). In addition, the binding signal was 2.39 fold enrichment (6-mer frequency, TF over GST control) with SPI1; 2.69 fold enrichment (6-mer frequency, TF over GST control) with SPIB; 2.67 fold enrichment (6-mer frequency, TF over GST control) with ELK3.
Regarding TACGTC, the binding signal with FLI1 was 1.19 fold enrichment (6-mer frequency, TF over GST control); in the assay with ELK1 it was 1.16 fold enrichment (6-mer frequency, TF over GST control); with GABPA it was 1.13 fold enrichment (6-mer frequency, TF over GST control); in the assay with ERG it was 1.16 fold enrichment (6-mer frequency, TF over GST control); with ELF1, 1.13 fold enrichment (6-mer frequency, TF over GST control); in the assay with EHF, 1.25 fold enrichment (6-mer frequency, TF over GST control). Besides, the binding signal was 1.12 fold enrichment (6-mer frequency, TF over GST control) in the assay with SPI1; 1.31 fold enrichment (6-mer frequency, TF over GST control) with SPIB; 1.21 fold enrichment (6-mer frequency, TF over GST control) in the assay with ELK3.

For the origin of these results see PMC7862700, “An all-to-all approach to the identification of sequence-specific readers for epigenetic DNA modifications on cytosine”.
